Bioassay records: PubChem BioAssay, several laboratories
A selection: hits, their analogues and other compounds. The true share with any hit is near 7.4%.
FXIIa mix inh = factor XIIa (human) inhibition, mixture screen | purified FXIIa, fluorogenic substrate, pooled mixtures | inhibition, % at 5 µM | AID 684 | 62,000 compounds, 0.2% hits;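 also: 0% = enzyme without compound and 100% = no enzyme blank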
Target sequence (P00748 20-372 limits assumed): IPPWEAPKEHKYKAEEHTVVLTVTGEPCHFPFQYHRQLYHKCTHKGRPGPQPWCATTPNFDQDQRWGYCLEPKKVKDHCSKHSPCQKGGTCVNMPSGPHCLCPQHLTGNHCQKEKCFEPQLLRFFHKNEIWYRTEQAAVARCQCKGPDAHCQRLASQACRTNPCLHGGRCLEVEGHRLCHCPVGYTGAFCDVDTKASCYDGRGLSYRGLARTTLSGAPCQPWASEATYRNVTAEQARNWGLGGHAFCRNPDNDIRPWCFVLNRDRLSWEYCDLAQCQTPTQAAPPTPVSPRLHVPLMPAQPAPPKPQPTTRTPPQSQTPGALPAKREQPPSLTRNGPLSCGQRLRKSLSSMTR
Target sequence (P00748 373-615 limits assumed): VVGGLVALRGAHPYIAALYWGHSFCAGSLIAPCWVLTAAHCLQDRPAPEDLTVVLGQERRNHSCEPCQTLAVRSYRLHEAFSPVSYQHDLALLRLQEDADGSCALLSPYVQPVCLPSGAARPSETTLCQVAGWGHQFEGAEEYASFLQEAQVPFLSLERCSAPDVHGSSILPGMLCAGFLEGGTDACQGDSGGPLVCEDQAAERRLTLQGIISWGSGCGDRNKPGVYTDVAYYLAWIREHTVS
M1 antag = antagonists of rat M1 muscarinic receptor | P08482 | CHO-M1 cells, Fluo-4 calcium, ACh EC80 antagonist mode; active compounds read low | B-score at 10 µM | 64,000 compounds, 3.4% hits;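 active = calcium fluorescence response, raw or row-and-column corrected B-score, differing from the plate sample mean either way at a set confidence level, mostly lower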
hDAT+cocaine = changed human dopamine transporter uptake under cocaine IC80 | Q01959 | LLC-PK1 hDAT cells, [14C]-dopamine uptake with cocaine IC80; actives deviate in either direction | 110,000 compounds, 1.3% hits | AID 449768 | B-score at 10 µM;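 active = Z score or B-score, a plate-position-corrected score, falls beyond the plate's 99.7% confidence bounds, in either direction; inactive = both scores lie inside the 99.7% bounds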;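 also: scored against the spread of the other compound wells on the same plate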
FXIa inh mix = factor XIa (human) inhibition, mixture screen; P03951; purified FXIa, fluorogenic substrate, pooled mixtures; inhibition, % at 5 µM; 62,000 compounds, 0.19% hits; AID 680;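 also: each value is inhibition by a whole ten-compound pool holding the compound; 0% = enzyme with no mixture and 100% = wells lacking enzyme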
M1 agonist = agonists of M1 muscarinic receptor. CHO-M1 cells, Fluo-4 calcium fluorescence, agonist mode; active compounds read high. B-score at 10 µM. 64,000 compounds, 3% hits. AID 626;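 active = fluorescence rise, raw or as B-score row- and column-corrected plate score, outside the 99.7% band of its plate's samples, either direction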
D1 mod = allosteric modulators of human D1 dopamine receptor; 58,000 compounds, 5.9% hits; HEK293 D1, CRE-luciferase, dopamine EC30 potentiation; actives deviate in either direction; B-score at 10 µM; P21728;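 active = luminescence count or its row- and column-corrected plate score outside the 99.7% band of the plate's sample wells, on either side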
M1 antag confirm = M1 muscarinic receptor (rat) antagonism, confirmed | 1,700 compounds, 43% hits | AID 677 | calcium response (max-min fluorescence) at 10 µM | CHO-M1 cells, Fluo-4 calcium, ACh EC80 antagonism; active compounds read low | shares compounds with M1 antag;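 active = calcium response below the same-plate mean of wells given acetylcholine alone at its 80%-effect dose, minus 3 SD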;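 also: raw fluorescence intensity difference in arbitrary instrument units and not normalized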
mGluR4 antag = acts on human mGluR4 in M1 antagonist selectivity test; 1,700 compounds, 0.9% hits; AID 678; shares compounds with M1 antag; CHO-mGluR4 calcium flux, Fluo-4 fluorescence, glutamate EC80; active compounds read low; fluorescence response (max-min) at 10 µM;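 active = fluorescence response below the plate's average for near-maximal glutamate wells, less 3 SD of those wells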;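 also: raw unnormalized fluorescence span taken in the window right after glutamate addition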
The depositor's hits bear a star; x = no result given. Rule as the data show it, unless noted: active = inhibition above about 20% (passing the limit was not always enough); inactive = the rest.

SMILES | FXIIa mix inh | M1 antag | hDAT+cocaine | FXIa inh mix | M1 agonist | D1 mod | M1 antag confirm | mGluR4 antag
Cn1c(C(=O)Nc2ccc3c(c2)OCO3)cc2c(=O)n(C)c3ccccc3c21 | 2.7 | -0.0652 | -0.474 | 13.9 | -1.21 | 2.48 | x | x
COc1cccc(CNC(=O)CCn2c(=O)oc3ccccc32)c1 | 1.4 | -3.51* | -0.688 | 6.5 | -0.318 | 0.186 | 538 | 253
Cc1ccc(NC(=O)COC(=O)C2CC2C)c(S(=O)(=O)N2CCCCC2)c1 (configuration not stated) | 5.2 | -2.83* | 1.25 | -1.5 | -0.443 | -0.659 | 645 | 233
CCN(CC)c1nc(N)nc(N(c2ccccc2)c2ccccc2)n1 | x | x | -0.757 | x | x | x | x | x
O=C1C(=C2CCCCC2)SC(=S)N1Cc1ccco1 | 7.3 | -7.31* | -0.556 | 11.2 | -1.03 | 0.377 | 111* | 206
Cc1ccc(-c2nnc(N3CCN(C(=O)CSc4ncn[nH]4)CC3)c3ccccc23)cc1 | -1.8 | -2.9* | 2.68* | -1.6 | 0.971 | -1.9 | 484 | 225
CCN(CC)CCn1c(OC)cc(=O)[nH]c1=O | 3.7 | -2.42* | -0.00742 | 8.5 | -0.0505 | -1.3 | 670 | 208
CCN(CC)CCCN1C(=O)c2oc3ccccc3c(=O)c2C1c1cc(OC)ccc1OC (configuration not stated) | -14.5 | -1.89* | -0.915 | -0.7 | -0.918 | -0.674 | 644 | 270
CCN(CC)CCCn1c(=S)[nH]c2cc(Cl)ccc2c1=O | 5.0 | -1.59 | 0.672 | 6.5 | -0.0223 | -0.986 | x | x
Cc1ccc(C(=O)Nc2cccnc2)cc1S(=O)(=O)N1CCOCC1 | x | x | 0.568 | x | x | x | x | x
CCOC(=O)N1CCC(NC(=O)CCc2c(C)nc3c(c(C)nn3C(C)(C)C)c2C)CC1 | -3.0 | -1.04* | 1.25 | 6.4 | -0.0719 | -0.327 | 430 | 228
Cn1c(CCN2CCCCC2)nc2cc(NC(=O)C3CCCCC3)ccc21 | 6.3 | -3.85* | -0.0471 | -1.8 | -0.231 | -1.39 | 408* | 198
COc1ccc(C(C(=O)OCCN(C)C)c2ccccc2)cc1 (configuration not stated) | 0.4 | -5.85* | -0.633 | -0.3 | 0.491 | 0.00677 | 232* | 259
COC(=O)[C@H](C)NC(=O)NCc1ccco1 | 4.6 | -4.26* | -0.0488 | 5.9 | -0.231 | 0.934 | 680 | 260
COC(=O)Cn1c2ccc(OC)cc2c2nc3ccccc3nc21 | -14.4 | 0.186 | 0.711 | 1.6 | 1.89 | 0.621 | x | x
Cc1ccc(S(=O)(=O)/C(C#N)=C/c2c(N3CCN(C)CC3)nc3c(C)cccn3c2=O)cc1 | x | 0.752 | 0.454 | x | 8.61 | -3.89 | x | x
COCCCNc1nc2c(c(=O)[nH]c(=O)n2C)n1CC(O)COc1ccccc1C (configuration not stated) | -6.2 | -3.57* | 0.179 | 5.7 | -0.29 | 0.192 | 594 | 241
CCN1CCCC1CNC(=O)c1cc2c(-c3ccc(Cl)cc3)nn(C)c2s1 (configuration not stated) | -2.9 | -4.04* | 0.69 | 7.6 | 0.325 | -1.77 | 430 | 200
N#C[C@@H]1[C@@H]2C(=O)N(c3ccc4c(c3)OCCO4)C(=O)[C@@H]2C2c3ccccc3C=CN21 (some centres not stated) | 0.7 | -0.556 | 0.792 | -4.7 | 2.38 | 0.141 | x | x
CCN(CC)C(=O)CSc1nc2ccccc2c(=O)n1OC(C)C | x | x | 0.119 | x | x | x | x | x
Cc1cc(C)c2c(n1)nn1c(C)c(CCC(=O)NCc3ccco3)c(C)nc21 | -16.5 | 0.432 | 0.0455 | 7.1 | 0.343 | -1.02 | x | x
COCc1cc(C)nc(N2CCCCC2)c1C#N | x | x | 1.57 | x | x | x | x | x
Cn1c(CN2CCCCC2)nc2cc(NC(=O)c3ccccc3)ccc21 | 0.7 | -2.77* | 0.0501 | 1.2 | 0.0338 | x | 472 | 208
C/C=C(/C)C(=O)Nc1cccc(C2=NOC3(C2)C[C@@H](C(N)=O)N(C(=O)c2ccc(OC)cc2)C3)c1 (some centres not stated) | x | x | -0.00224 | x | x | x | x | x
COc1ccc(Nc2ncnc3sc(-c4ccccc4)cc23)cc1 | x | x | 0.312 | x | x | x | x | x
SMILES | FXIIa mix inh | M1 antag | hDAT+cocaine | FXIa inh mix | M1 agonist | D1 mod | M1 antag confirm | mGluR4 antag
CCOc1cc(S(=O)(=O)n2nc(C)cc2C)ccc1F | 10.3 | -5.23* | 0.402 | -1.1 | -0.977 | x | 398 | 249
CC1Cc2ccccc2N1C(=O)CN1C(=O)C(=O)N(Cc2ccccc2)C1=O (configuration not stated) | x | x | 0.0319 | x | x | x | x | x
CCC(Sc1nc(C)cc(=O)[nH]1)C(=O)Nc1nnc(C)s1 (configuration not stated) | 0.2 | -2.46* | 0.00594 | 7.7 | -0.282 | 0.54 | 522 | 184
O=C(C(Cc1ccccc1)n1cccc1)N1CCN(Cc2ccccc2)CC1 (configuration not stated) | 20.6 | -16.4* | 1.36 | 2.5 | 0.244 | -0.436 | 18.2* | 196
O=C(Nc1c(C(=O)NCc2ccco2)cnn1-c1ccccc1)c1cccc(F)c1 | 1.9 | x | -1.44 | 3.3 | x | 0.0666 | x | x
CC(C)=CCCC(C)CN(C)CCc1ccccn1 (configuration not stated) | 5.9 | -3.11* | 0.588 | -1.7 | 0.717 | -0.288 | 569* | 198
CN(C)c1ccc(C2CC(=O)NC3=C2C(=O)CC(C)(C)C3)cc1 (configuration not stated) | 6.0 | -0.0422 | -0.855 | 4.0 | 0.246 | x | x | x
CC(C)c1nc2oc3c(NCc4cccnc4)ncnc3c2c2c1CCC2 | -24.9 | -0.0493 | -0.442 | 7.3 | -0.758 | x | x | x
COc1ccccc1S(=O)Cc1ccc(C(=O)NCCc2ccc(Cl)cc2)o1 (configuration not stated) | 4.3 | -3.15* | 1.46 | 6.5 | 2.44 | -2.83 | 545 | 193
COc1ccc(OCC(=O)Nc2ccc(C)cc2)cc1 | -0.7 | -13.8* | -0.584 | 9.4 | -1 | -0.553 | 516 | 216
FC(F)(F)C(Oc1nc(NC2CCCCC2)nc(N2CCOCC2)n1)C(F)(F)F | 12.1 | -0.197 | -1.27 | 5.3 | -0.748 | 0.582 | x | x
CCN1CCCC1CNC(=O)c1cc2c(-c3cccc(OC)c3)nn(C)c2s1 (configuration not stated) | 7.4 | -2.84* | 0.0792 | 0.9 | 0.3 | -2.26 | 570 | 257
Cn1nc(-c2ccc(Cl)cc2)c2cc(C(=O)NCCCN3CCCC3)sc21 | 1.8 | -1.73 | 1.56 | 1.8 | -0.595 | -1.45 | x | x
CCN(CC)Cc1cc(CC(C(N)=O)C(N)=O)ccc1OC | 9.8 | -2.49* | -1.2 | 6.6 | 1.07 | -0.108 | 672 | 224
O=C(c1ccco1)N1CCN=C1SCc1ccc(F)cc1 | 2.5 | 0.399 | -0.14 | 5.8 | -0.0588 | 0.553 | x | x
COc1cc2[nH]c3c(=O)n(CCN(C(C)C)C(C)C)cnc3c2cc1OC | 6.5 | -4.61* | -0.813 | 14.4 | 0.72 | -1.33 | 542 | 171
Cc1ccc(-n2nc(C)c3c2OC(N)=C(C#N)C3c2ccccc2F)cc1 (configuration not stated) | 3.0 | 0.527 | -0.841 | 10.8 | 0.163 | -0.93 | x | x
COC(=O)COc1ccc(S(=O)(=O)Nc2ccc(NC(C)=O)cc2)cc1C | 6.7 | -3.09* | -0.282 | -6.1 | 0.463 | -0.00597 | 611 | 241
CN(C)N1C(N)=C(C#N)C(c2cccnc2)C2=C1CC(C)(C)CC2=O (configuration not stated) | x | x | -0.631 | x | x | x | x | x
CCOC(=O)c1ccc(N2C(=O)C3C(C2=O)C(C(=O)c2ccc(Cl)cc2)N2CCCC32)cc1 (configuration not stated) | 4.1 | -1.67* | x | 6.3 | 0.335 | 0.744 | 514 | 218
Cc1cc(C(F)F)nn1CC(=O)N1CCSCC1 | x | x | 0.311 | x | x | x | x | x
